From publication PMC6925144, “A prospective compound screening contest identified broader inhibitors for Sirtuin 1” (Scientific Reports, 2019)
Whole data set: some 3,200 compounds, median “TSA(without NAD+) / Primary screening (TSA) / delta Tm (K)” near -0.07, cut for the highest 2% near 0.37. What follows is part of a selection rich in the highest values, with near analogues and random picks from the rest.

target: NAD-dependent deacetylase Sirtuin 1 (human, UniProt Q96EB6); assay: primary screen, delta tm; parameters: single well (n = 1); conditions: 10 µM
Method in brief: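 Thermal shift of Sirtuin 1 measured without NAD+, compound at 10 µM (n = 1); value is ΔTm, with hits defined as ΔTm > 0.45 K or < −1.5 K. Hits retested at 5, 10, 20 µM (n = 4) and counterscreened on bovine carbonic anhydrase and ABL1 SH2 domain.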

Sequence of NAD-dependent deacetylase Sirtuin 1 (Q96EB6 2-747 limits assumed): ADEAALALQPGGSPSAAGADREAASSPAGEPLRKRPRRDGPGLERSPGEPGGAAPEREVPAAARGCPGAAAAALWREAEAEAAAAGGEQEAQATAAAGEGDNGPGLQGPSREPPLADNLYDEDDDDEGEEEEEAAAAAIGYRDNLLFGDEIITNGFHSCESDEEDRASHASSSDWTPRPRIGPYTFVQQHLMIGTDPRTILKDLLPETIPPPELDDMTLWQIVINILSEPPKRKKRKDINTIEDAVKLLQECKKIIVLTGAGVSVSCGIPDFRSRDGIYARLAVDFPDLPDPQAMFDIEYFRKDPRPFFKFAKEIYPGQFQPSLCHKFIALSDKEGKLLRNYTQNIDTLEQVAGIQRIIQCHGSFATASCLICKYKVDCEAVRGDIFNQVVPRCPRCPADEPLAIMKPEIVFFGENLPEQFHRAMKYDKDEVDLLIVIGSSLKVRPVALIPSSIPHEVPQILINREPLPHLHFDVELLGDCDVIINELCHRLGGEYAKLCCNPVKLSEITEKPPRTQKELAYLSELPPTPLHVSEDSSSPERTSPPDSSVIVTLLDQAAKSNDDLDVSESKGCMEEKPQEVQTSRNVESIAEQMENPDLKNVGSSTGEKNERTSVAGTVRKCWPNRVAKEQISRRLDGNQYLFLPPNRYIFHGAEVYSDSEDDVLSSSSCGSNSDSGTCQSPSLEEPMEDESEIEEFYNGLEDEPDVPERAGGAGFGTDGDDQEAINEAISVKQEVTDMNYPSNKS

SMILES | TSA(without NAD+) / Primary screening (TSA) / delta Tm (K)
Cc1sc2nc(CSc3ccccc3)nc(N3CCC(C(N)=O)CC3)c2c1C | 0.52
NC(=O)C1CCN(c2nc(CN3CCCCC3)nc3sc4c(c23)CCC4)CC1 | 0.07
CC(=O)N1Cc2ccccc2CC1C(=O)NC1CCOc2ccccc21 (centres unmarked) | -0.13
CN(c1cccc(Cl)c1)S(=O)(=O)c1cccc(C(=O)Nc2ccc(C(N)=O)cc2)c1 | 0.08
COc1ccc(NC(=O)c2cccc(S(=O)(=O)N(C)c3ccc(OC)cc3)c2)cc1 | 0.03
CC(OC(=O)c1cccc(S(=O)(=O)NCc2ccccc2)c1)C(=O)NC12CC3CC(CC(C3)C1)C2 (centres unmarked) | -0.03
Cc1[nH]c2ccccc2c1CC(=O)Nc1cccc(-c2noc(=O)[nH]2)c1 | 0.07
Cc1ccc(NC(=O)C(OC(=O)C23CC4CC(CC(O)(C4)C2)C3)c2ccccc2)c([N+](=O)[O-])c1 (centres unmarked) | 0.07
CN(c1ccccc1)S(=O)(=O)c1cccc(NC(=O)CCCc2c[nH]c3ccccc23)c1 | 0.52
Cc1noc(C)c1CC(=O)OCc1cn(-c2ccccc2)nc1-c1ccc(Cl)cc1 | 0.22
Cc1ccc(-c2nn(-c3ccccc3)cc2C(=O)NCc2nnc3ccccn23)cc1 | -0.03
Cc1ccc(-n2c(C)c(C)c3c(N)ncnc32)cc1 | 0.02
CN(C)c1ccnc(N2CCCC(N3CCNC3=O)C2)n1 (centres unmarked) | -0.18
O=C(COC(=O)c1ccc(CNS(=O)(=O)c2ccc(F)c(Cl)c2)cc1)c1ccccc1 | -0.03
CC(=O)Nc1ccc(NC(=O)c2ccccc2SCC(=O)NC23CC4CC(CC(C4)C2)C3)cc1 | -0.21
CN(c1ccccc1)S(=O)(=O)c1cccc(C(=O)Nc2sccc2C(N)=O)c1 | 0.38
NC(=O)c1cccc(NC(=O)c2cc3c(s2)-c2ccccc2CC3)c1 | 1.03
Cc1ccc(C23CC4CC(CC(C(=O)OCC(=O)Nc5ccc(S(N)(=O)=O)cc5)(C4)C2)C3)cc1 | 0.32
NC(=O)C1CCN(c2nc(-c3cccs3)nc3sc4c(c23)CCCC4)CC1 | 2.58
CCOc1cc(/C=N/NC(=O)c2cc3c(s2)CCCC3)ccc1OCC(=O)Nc1cccc(C(F)(F)F)c1 | 5.11
Cc1ccc(Nc2nnc(SCC(=O)NC(=O)NCc3ccco3)s2)cc1 | 0.07

SMILES | TSA(without NAD+) / Primary screening (TSA) / delta Tm (K)
COc1ccc2[nH]cc(C3CCN(C(=O)c4coc(C)c4)CC3)c2c1 | -0.03
CS(=O)(=O)c1cccc(C(=O)N(Cc2ccccc2)c2ccccc2)c1 | -0.13
Cc1ccc(C(=O)Nc2nc3ccc(NS(=O)(=O)c4ccc5c(c4)CCC(=O)N5)cc3s2)s1 | 0.66
CC(CN1CCOCC1)NC(=O)C(Cc1ccccc1)n1cnnn1 (centres unmarked) | -0.23
CC(Nc1ccnc(CC#N)c1)C(=O)N1CCCCC1C (centres unmarked) | -0.28
NS(=O)(=O)c1ccc(C(=O)Nc2ccc3c(c2)-c2ccccc2C3)cc1 | 0.23
COCCNc1nnc(SCc2cc(=O)oc3c(C)c(O)ccc23)s1 | -0.74
Cc1ccc(NC(=O)NCCc2cccc(O)c2)cc1NC(=O)NCCc1cccc(O)c1 | 0.38
O=C(c1cnc2ccccc2n1)N1CCCC1c1nc2ccccc2s1 (centres unmarked) | -0.04
NC(=O)C1CCN(c2ncnc3sc4c(c23)CCC4)CC1 | -0.21
NC(=O)c1ccc(CNC2CCCCCC2)o1 | -0.05
COc1cc(/C=N/NC(=O)c2cc3c(s2)CCCC3)ccc1OCC(=O)Nc1ccc(C)cc1 | -0.22
CC(NC(=O)COC(=O)CCCN1C(=O)c2cccc3cccc(c23)C1=O)C12CC3CC(CC(C3)C1)C2 (centres unmarked) | -0.34
O=C(NC1=NCCS1)c1cc(Cl)ccc1O | -0.05
O=C1CCCN1C(=O)Cn1cnc2cc(Cl)ccc2c1=O | -0.11
NC(=O)C1CCN(c2ncnc3sc4c(c23)CCCC4)CC1 | 0.28
NC(=O)C1CCCN(c2ncnc3sc4c(c23)CCCC4)C1 (centres unmarked) | -0.18
Cc1nc(N2CCC(NC(N)=O)CC2)c2c3c(sc2n1)CCCC3 | -0.03
COc1ccc(NC(=O)C2=COCCO2)cc1S(=O)(=O)N1CCOCC1 | -0.13
CC(C#N)(NC(=O)CNc1cccnc1-c1ccccc1)C1CC1 (centres unmarked) | 0.08
CN(c1ccccc1)S(=O)(=O)c1cccc(C(=O)NCCc2c[nH]c3ccccc23)c1 | 0.16

SMILES | TSA(without NAD+) / Primary screening (TSA) / delta Tm (K)
CC(=C/c1ccccc1)/C=N/NC(=O)c1cc(-c2ccc(C)cc2)n[nH]1 | 1.06
CC(C)OC(=O)CC(Nc1ccc2nnnn2n1)c1ccccc1 (centres unmarked) | -0.07
NCCOCC(=O)O | -0.23
CCOc1ccc(C2C(C(=O)c3ccco3)=C(O)C(=O)N2CCCN2CCOCC2)cc1 (centres unmarked) | -0.13
CCc1cc2c(N3CCCC3)nc(C)nc2s1 | -0.07
COc1ccc(CN2C(=O)/C(=C/NNC(=O)CC34CC5CC(CC(C5)C3)C4)c3ccccc3C2=O)cc1 | 0.09
Cc1ccc(N(C)S(=O)(=O)c2cccc(C(=O)NCCc3c[nH]c4ccccc34)c2)cc1 | 0.23
COc1ccc(C(=O)C2=C(O)C(=O)N(CCCN3CCOCC3)C2c2ccccc2)cc1C (centres unmarked) | 0.06
Cc1ccc(NC(=O)CN2CCN(C(=O)c3ccc(-c4ccc(Cl)cc4)o3)CC2)cc1 | 0.08
CC(=O)Nc1ccc(CNCc2ccccc2CN2CCCC2)cc1 | -0.12
NC(=O)c1ccc(OCC(=O)NC(=O)NCc2cccs2)cc1 | 0.03
Cc1nc2cc(NC(=O)C3Cc4ccccc4O3)ccc2o1 (centres unmarked) | 0.03
COc1ccc(NC(=O)c2ccccc2NC(=O)COC(=O)C23CC4CC(CC(O)(C4)C2)C3)cc1 | 0.19
Cc1oc2cc(OC(C)C(=O)NCc3ccco3)ccc2c(=O)c1-c1c(F)cccc1Cl (centres unmarked) | -0.11
c1coc(CNc2ncnc3ccsc23)c1 | 0.05
N#C/C(=C\c1[nH]c2ccccc2c1Cl)C(N)=O | -0.13
COc1ccc(N(C)S(=O)(=O)c2cccc(C(=O)Nc3ccc(OC)c(OC)c3)c2)cc1 | -0.31
COc1ccc(Br)cc1/C=C1/Cc2ccccc2C1=O | -0.08
O=C(CCc1ccc2c(c1)OCO2)N1CCc2[nH]c3ccccc3c2C1 | -0.15
COc1ccc(N2C(=O)/C(=C/NNC(=O)C34CC5CC(CC(C5)C3)C4)c3ccccc3C2=O)cc1 | 0.43
c1ccc(-c2[nH]c3ccccc3c2-c2ccccc2)cc1 | 0.45

SMILES | TSA(without NAD+) / Primary screening (TSA) / delta Tm (K)
O=C(Nc1cccc(S(=O)(=O)N2CCOCC2)c1)c1cn(-c2ccccc2)nc1-c1ccc(Cl)cc1 | 0.58
CCCCOc1cc(C2NC(N)=Nc3nc4ccccc4n32)ccc1OC (centres unmarked) | -0.17
Cc1ccc(Nc2nnc(SCC(=O)Nc3cc(C)c(C)cc3[N+](=O)[O-])s2)cc1 | -0.03
O=C(Nc1cccc(Cn2[nH]c(=O)ccc2=O)c1)c1cccc(Oc2ccccc2)c1 | -0.13
COc1cc(/C=N/NC(=O)c2cc3c(s2)CCCC3)ccc1OS(=O)(=O)c1cc(C)ccc1C | 0.32
Cc1nc(COc2ccc(C(=O)Nc3ccc(S(=O)(=O)Nc4cccc(F)c4)cc3)cc2)cs1 | 0.09
CC(Nc1cccc(C(N)=O)c1)C1CN(Cc2ccccc2)CCO1 (centres unmarked) | -0.18
CCN(CC)CCNC(=O)c1ccc(NC(=O)CC2CCCC2)cc1 | 0.07
Cc1ccc2nc(-c3ccc(NC(=O)C(C)Cl)cc3)sc2c1 (centres unmarked) | 0.22
O=C1/C(=C/NNC(=O)C23CC4CC(CC(C4)C2)C3)c2ccccc2C(=O)N1Cc1ccccc1 | 0.46
CC(C)(C)c1ccc(OCC(=O)NNC(=O)c2cccnc2O)cc1 | 0.17
Cc1sc2nc(-c3cccnc3)nc(N3CCC(C(N)=O)CC3)c2c1C | 0.25
Cc1sc2ncnc(N3CCC(C(N)=O)CC3)c2c1C | -0.11
CN(Cc1ccccc1)C(=O)NCC1CCN(c2ccncc2)CC1 | -0.02
NC(=O)NCc1ccc(C(=O)Nc2nc(-c3c[nH]c(C(N)=O)c3)cs2)cc1 | -0.03
CCCCCCCCNC(=O)/C(C#N)=C/c1c[nH]c2ccccc12 | 0.58
Cc1ccc(C23CC4CC(CC(C(=O)OCC(N)=O)(C4)C2)C3)cc1C | -0.22
CCn1c2ccccc2c2cc(NC(=O)C(C)OC(=O)c3cccc(S(=O)(=O)Nc4ccc(Cl)cc4)c3)ccc21 (centres unmarked) | 0.56
O=C(/C=C/c1ccc(F)cc1)NCCCn1ccc2ccccc21 | 0.08
COc1ccc(Br)cc1/C=C1/COc2ccccc2C1=O | -0.03
